# Active and inactive are the calls of the source.
# What was measured:
# [1] = test system: Plasmodium falciparum Sir2 (PF13_0152, Sir2A); assay: Plasmodium falciparum Sir2A binding compounds – biochemical, small-molecule microarray, 635 nm fluorescence, primary screen (AID 1098); conditions: fluorescence 635 nm, higher = more signal;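 note: score merges spot fluorescence intensity with its signal-to-noise ratio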
# [2] = probe aDKK1 binding to arrayed compounds – biochemical, biotinylated probe, 635/667 nm fluorescence, primary screen (AID 1099); conditions: small-molecule microarray, higher = more signal;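 note: score merges 667nm spot fluorescence with signal to noise across triplicate slides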
# [3] = probe aCHRDL2 binding to arrayed compounds – biochemical, biotinylated probe, 635/667 nm fluorescence, primary screen (AID 1100); conditions: small-molecule microarray, higher = more signal
# [4] = change in splice reporter luminescence, either direction, cell-based, HEK293, spliceosome inhibition project, primary screen (AID 1101); conditions: HEK293 splicing luciferase reporter, 24 h, higher = more signal, called active from +8 up or from −8 down;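 note: HEK293 cells carrying a splicing-competent luciferase reporter gene; test concentration not given here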
# [5] = biological target: Fibroblast growth factor 10 (Homo sapiens) (UniProt O15520); assay: compounds binding fibroblast growth factor 10 – biochemical, small-molecule microarray, 635 nm fluorescence, primary screen (AID 1102); conditions: FGF10 binding, fluorescence 635 nm, higher = more signal
# Fibroblast growth factor 10 (Homo sapiens), sequence (O15520 whole entry, looked up): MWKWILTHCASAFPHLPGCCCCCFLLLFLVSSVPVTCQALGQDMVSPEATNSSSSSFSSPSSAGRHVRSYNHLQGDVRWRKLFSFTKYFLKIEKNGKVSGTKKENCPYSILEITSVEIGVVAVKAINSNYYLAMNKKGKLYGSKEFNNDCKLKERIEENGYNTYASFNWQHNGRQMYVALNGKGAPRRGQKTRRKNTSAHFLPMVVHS
# [6] = test system: glycogen synthase kinase-3 (GSK3A per assay name; protocol says GSK3B); assay: compounds binding glycogen synthase kinase-3 – biochemical, small-molecule microarray, 635 nm fluorescence, GSK3A, primary screen (AID 1103); conditions: fluorescence 635 nm, higher = more signal; note: the record names both GSK3A and GSK3B
# [7] = biological target: Epidermal growth factor receptor (Homo sapiens) (UniProt P00533); assay: compounds binding epidermal growth factor receptor – biochemical, small-molecule microarray, 635 nm fluorescence, primary screen (AID 1104); conditions: EGFR binding, higher = more signal;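 note: score merges 667 nm emission intensity with spot signal to noise over triplicate slides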
# Epidermal growth factor receptor (Homo sapiens), sequence (P00533 whole entry, looked up): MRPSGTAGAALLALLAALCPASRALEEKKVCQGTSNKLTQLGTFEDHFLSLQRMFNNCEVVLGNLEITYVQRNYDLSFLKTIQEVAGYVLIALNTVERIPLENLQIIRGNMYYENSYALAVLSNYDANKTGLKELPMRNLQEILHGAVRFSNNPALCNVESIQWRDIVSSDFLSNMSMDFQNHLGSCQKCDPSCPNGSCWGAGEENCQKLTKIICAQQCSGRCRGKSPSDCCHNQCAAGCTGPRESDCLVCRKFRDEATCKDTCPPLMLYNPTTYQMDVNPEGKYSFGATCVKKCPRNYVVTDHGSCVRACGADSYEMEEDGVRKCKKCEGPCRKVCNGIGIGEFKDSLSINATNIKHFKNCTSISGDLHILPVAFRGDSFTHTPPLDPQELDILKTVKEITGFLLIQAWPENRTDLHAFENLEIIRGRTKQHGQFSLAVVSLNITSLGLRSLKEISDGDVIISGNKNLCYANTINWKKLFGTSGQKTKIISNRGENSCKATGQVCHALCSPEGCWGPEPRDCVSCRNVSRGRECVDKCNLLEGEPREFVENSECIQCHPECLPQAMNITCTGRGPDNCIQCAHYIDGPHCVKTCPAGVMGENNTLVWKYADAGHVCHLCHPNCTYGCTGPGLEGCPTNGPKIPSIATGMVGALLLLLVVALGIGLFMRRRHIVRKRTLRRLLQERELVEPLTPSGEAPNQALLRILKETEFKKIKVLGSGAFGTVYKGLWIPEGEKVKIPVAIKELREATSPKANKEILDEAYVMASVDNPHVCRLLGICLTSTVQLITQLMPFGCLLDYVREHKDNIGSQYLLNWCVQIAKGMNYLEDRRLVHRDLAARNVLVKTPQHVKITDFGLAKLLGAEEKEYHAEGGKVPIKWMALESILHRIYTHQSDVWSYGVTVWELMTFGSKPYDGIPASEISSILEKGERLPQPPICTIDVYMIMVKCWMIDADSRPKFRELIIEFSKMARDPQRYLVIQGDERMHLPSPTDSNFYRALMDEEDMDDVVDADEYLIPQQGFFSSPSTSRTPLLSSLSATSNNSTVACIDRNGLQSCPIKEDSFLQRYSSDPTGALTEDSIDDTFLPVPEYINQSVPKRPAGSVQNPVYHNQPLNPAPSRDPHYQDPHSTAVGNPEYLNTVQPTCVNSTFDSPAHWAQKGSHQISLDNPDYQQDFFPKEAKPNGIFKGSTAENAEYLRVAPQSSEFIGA
# [8] = biological target: Follistatin-related protein 3 (Homo sapiens) (UniProt O95633); assay: compounds binding follistatin-related protein 3 – biochemical, small-molecule microarray, 635 nm fluorescence, primary screen (AID 1105); conditions: FSTL3 binding, higher = more signal;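 note: score merges emission near 667 nm and signal to noise per printed spot across three slides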
# Follistatin-related protein 3 (Homo sapiens), sequence (O95633 whole entry, looked up): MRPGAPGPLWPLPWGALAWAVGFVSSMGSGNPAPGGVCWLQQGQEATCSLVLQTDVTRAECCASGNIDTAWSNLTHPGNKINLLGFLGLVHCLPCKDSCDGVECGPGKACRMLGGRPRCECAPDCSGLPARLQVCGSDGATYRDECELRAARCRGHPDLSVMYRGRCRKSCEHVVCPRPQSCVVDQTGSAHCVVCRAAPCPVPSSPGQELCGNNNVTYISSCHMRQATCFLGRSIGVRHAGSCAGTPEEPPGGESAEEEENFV
# [9] = biological target: Dickkopf-related protein 1 (Homo sapiens) (UniProt O94907); assay: small molecules binding DKK1 protein – biochemical, small-molecule microarray, 635 nm fluorescence scan, primary screen (AID 1106); conditions: higher = more signal;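 note: score merges emission near 667 nm with signal to noise over three replicate slides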
# Dickkopf-related protein 1 (Homo sapiens), sequence (O94907 whole entry, looked up): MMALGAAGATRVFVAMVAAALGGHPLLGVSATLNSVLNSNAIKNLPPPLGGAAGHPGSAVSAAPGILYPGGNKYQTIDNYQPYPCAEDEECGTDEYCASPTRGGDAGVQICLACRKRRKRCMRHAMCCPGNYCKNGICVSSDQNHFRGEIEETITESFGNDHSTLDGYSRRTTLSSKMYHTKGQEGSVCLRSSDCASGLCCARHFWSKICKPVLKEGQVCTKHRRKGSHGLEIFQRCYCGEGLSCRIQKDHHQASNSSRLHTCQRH
# [10] = test system: Inhibin beta A chain (activin A); assay: small molecules binding activin A – biochemical, small-molecule microarray, 635 nm fluorescence scan, primary screen (AID 1107); conditions: INHBA, higher = more signal;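 note: mouse activin A protein probed at 4.33 µg/mL on printed slides; score merges bound-protein fluorescence near 667 nm with spot signal-to-noise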
# [11] = test system: Human papillomavirus type 1a protein E7 (residues 44-93); assay: small molecules binding HPV E7 44-93 – biochemical, small-molecule microarray, residues 44-93, 635 nm fluorescence, primary screen (AID 1108); conditions: fluorescence 635 nm, higher = more signal;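 note: E7 fragment applied at 1 µg/mL in TBST for 1 h at 4 C; score combines spot fluorescence with its signal to noise ratio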
# [12] = hepatitis C replication reporter changes, two-sided – Huh7 cells, luciferase reporter, HCV replication inhibitor project, primary screen (AID 1109); conditions: Huh7 HCV replicon luciferase reporter, 48 h; higher = more signal;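 note: huh7 hepatoma cells harbouring a luciferase neomycin HCV replicon reporter; luciferase luminescence as measure of HCV replicon replication; test concentration not given here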
# [13] = biological target: Left-right determination factor 2 (Homo sapiens) (UniProt O00292); assay: small molecules binding LEFTY2 protein – biochemical, small-molecule microarray, 635 nm fluorescence scan, primary screen (AID 1110); conditions: higher = more signal
# Left-right determination factor 2 (Homo sapiens), sequence (O00292 whole entry, looked up): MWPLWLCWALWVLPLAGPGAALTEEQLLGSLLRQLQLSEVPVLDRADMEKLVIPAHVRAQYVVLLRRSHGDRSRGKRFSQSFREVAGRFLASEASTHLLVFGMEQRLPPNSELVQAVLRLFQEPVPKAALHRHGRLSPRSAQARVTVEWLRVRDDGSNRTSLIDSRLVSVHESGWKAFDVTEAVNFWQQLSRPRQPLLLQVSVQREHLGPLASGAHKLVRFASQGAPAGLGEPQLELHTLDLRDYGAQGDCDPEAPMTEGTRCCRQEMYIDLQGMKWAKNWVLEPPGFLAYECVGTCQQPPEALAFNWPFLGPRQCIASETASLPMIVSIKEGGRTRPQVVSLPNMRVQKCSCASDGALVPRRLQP
# [14] = biological target: Calmodulin-1 (Homo sapiens) (UniProt P0DP23); assay: small molecules binding calmodulin-1 with EGTA – biochemical, small-molecule microarray, Cy5-labelled CALM1, profiling panel (AID 1111); conditions: Cy5-CALM1 binding fluorescence, higher = more signal;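 note: labelled calmodulin applied in Tris saline Tween buffer holding calcium plus EGTA and DTT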
# [15] = biological target: Calmodulin-1 (Homo sapiens) (UniProt P0DP23); assay: small molecules binding Ca-loaded calmodulin-1 – biochemical, small-molecule microarray, Cy5-labelled CALM1, plus calcium, artefact control for SMM control-protein annotation, profiling panel (AID 1112); conditions: Cy5-CALM1 binding fluorescence, higher = more signal;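 note: score merges spot fluorescence with signal to noise from triplicate slides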
# [16] = probe aWnt5a binding to arrayed compounds – biochemical, biotinylated probe, 635/667 nm fluorescence, primary screen (AID 1113); conditions: small-molecule microarray, higher = more signal;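 note: score merges 667 nm fluorescence intensity with signal-to-noise per printed feature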
# [17] = probe aShh binding to arrayed compounds – biochemical, biotinylated probe, 635/667 nm fluorescence, primary screen (AID 1114); conditions: small-molecule microarray, higher = more signal;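 note: probe is biotin-labelled aShh protein from a stem cell growth factor screen; measures binding of labelled protein to compounds printed on the slide; score merges feature fluorescence at 667 nm with signal-to-noise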
# [18] = probe aNog binding to arrayed compounds – biochemical, biotinylated probe, 635/667 nm fluorescence, primary screen (AID 1115); conditions: small-molecule microarray, higher = more signal;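 note: probe is biotinylated aNog protein used at 0.15 µg/mL for 1 h at 4 C; z-score combines 667 nm fluorescence of each spot with its signal to noise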
# [19] = biological target: Torsin-1A-interacting protein 1 (Homo sapiens) (UniProt Q5JTV8); assay: compound microarray binding of lysate hLAP1 – cell lysate, small-molecule microarray, COS7 lysate, 635/667 nm fluorescence, primary screen (AID 1116); conditions: 635 nm fluorescence, higher = more signal
# Torsin-1A-interacting protein 1 (Homo sapiens), sequence (Q5JTV8 whole entry, looked up): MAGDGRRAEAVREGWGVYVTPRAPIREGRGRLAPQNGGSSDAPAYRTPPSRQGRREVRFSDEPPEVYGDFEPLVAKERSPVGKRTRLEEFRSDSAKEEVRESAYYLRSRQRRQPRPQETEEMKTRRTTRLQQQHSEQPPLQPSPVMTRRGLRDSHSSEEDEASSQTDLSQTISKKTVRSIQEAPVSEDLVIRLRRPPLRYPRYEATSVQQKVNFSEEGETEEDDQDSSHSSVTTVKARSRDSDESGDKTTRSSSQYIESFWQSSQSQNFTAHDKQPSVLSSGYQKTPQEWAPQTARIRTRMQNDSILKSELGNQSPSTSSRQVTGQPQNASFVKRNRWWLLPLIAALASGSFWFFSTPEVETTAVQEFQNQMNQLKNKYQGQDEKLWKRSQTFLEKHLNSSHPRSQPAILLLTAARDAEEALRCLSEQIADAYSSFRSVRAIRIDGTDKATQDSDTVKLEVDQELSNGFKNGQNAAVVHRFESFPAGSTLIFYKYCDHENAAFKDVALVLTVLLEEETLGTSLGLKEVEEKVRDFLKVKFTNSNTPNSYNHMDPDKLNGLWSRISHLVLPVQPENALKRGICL
# [20] = biological target: Alpha-bungarotoxin (Bungarus multicinctus) (UniProt P60615); assay: compounds binding labelled alpha-BTX control protein – biochemical, small-molecule microarray, Alexa647 label, 635/667 nm fluorescence, artefact control for SMM control protein annotation, profiling panel (AID 1117); conditions: alpha-BTX-A647 binding fluorescence, higher = more signal
# Alpha-bungarotoxin (Bungarus multicinctus), sequence (P60615 whole entry, looked up): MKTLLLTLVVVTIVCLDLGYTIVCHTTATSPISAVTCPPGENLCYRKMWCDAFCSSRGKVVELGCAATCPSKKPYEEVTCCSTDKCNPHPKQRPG
Compound,composite z-score [1],composite z-score [2],composite z-score [3],z-score [4],composite z-score [5],composite z-score [6],composite z-score [7],composite z-score [8],composite z-score [9],composite z-score [10],composite z-score [11],z-score [12],composite z-score [13],composite z-score [14],composite z-score [15],composite z-score [16],composite z-score [17],composite z-score [18],composite z-score [19],composite z-score [20]
O=C1C2C=CC(C(O)Cc3ccccc3)N(n3cnnc3)C2C(=O)N1Cc1ccccc1 (stereo not given),0.386,0.73,0.868,-0.195 (inactive),0.33,0.0704,-0.216,-0.294,-0.387,0.825,0.625,-0.53,-0.262,0.841,0.471,0.127,-0.007,0.908,0.955,0.165
COC(=O)[C@@]1(Cc2ccc(F)cc2)[C@H]2c3cc(C(=O)N(C)C)n(Cc4ccccc4)c3C[C@H]2CN1C(=O)c1ccccc1,1.18,1.06,0.971,-0.376 (inactive),0.483,-0.159,-0.22,0.827,-0.251,0.766,1.35,0.185,-0.496,1.11,0.363,-0.0977,1.17,1.59,-0.3,2.56
CC(C)OC(=O)C=C1C[C@@H](c2ccccn2)O[C@@H](c2ccccn2)O1,-0.152,-0.778,-1.68,1.08 (inactive),0.627,0.201,0.891,1.1,1.47,1.21,-0.0187,-0.884,1.05,-1.38,-0.98,-0.0607,0.489,-0.457,0.429,0.6
C=CCN1C(=O)[C@]2(O[C@H](CCn3cc([C@H](O)c4ccccc4)nn3)[C@@H]([Si](C)(C)c3ccc(OC)cc3)[C@@H]2C)c2cc(N3CCC3=O)ccc21,1.48,-0.29,0.224,-0.619 (inactive),0.864,0.169,0.0043,0.306,0.815,0.619,1.34,-3.08,0.152,0.439,-0.022,-0.0685,0.0253,0.328,0.549,1.07
C=CC1(C(=O)OC)CC=C(C(=O)OC)CC1 (stereo not given),0.0006,-0.259,-0.425,-1.38 (inactive),0.916,1.15,0.478,0.791,0.908,-0.115,1.1,-0.928,1.24,0.887,0.234,-0.141,1.1,-0.0689,1.1,0.605
CN(C)C(=O)[C@]1(Cc2ccccc2N=[N+]=[N-])N=C(c2ccc(OCCCO)cc2)O[C@@H]1c1ccccc1N=[N+]=[N-],1.11,1.72,1.01,-0.727 (inactive),0.885,-0.0929,0.405,1.3,0.172,1.14,1.38,-2.69,0.116,1.7,0.497,-0.0179,0.0796,1.39,2.54,1.22
NCCCCCNC(=O)[C@@H]1C[C@@H]2C(=O)N[C@@H](Cc3ccccc3)C(=O)N2[C@@H]1c1ccc(O)cc1,1.14,-0.0335,0.475,1.31 (inactive),1.11,1.17,0.632,1.37,0.484,0.609,1.37,-0.471,0.406,1.18,1.16,-0.0425,-0.138,-0.144,0.672,0.924
C=CCC(OC(C)=O)[C@@H]1[C@@H](N(Cc2cccc3ccccc23)C(=O)c2ccc(-c3ccccc3)cc2)c2cc(OCCCO)ccc2N1C(=O)c1ccc2ccccc2c1 (stereo not given in full),-0.101,0.25,0.357,-0.157 (inactive),0.0842,0.293,0.24,0.476,-0.601,1.28,0.564,0.098,-0.164,0.268,0.544,-0.0196,-0.0709,0.223,0.923,-0.0516
Cc1ccc([C@@H]2C[C@@H](Sc3ccccc3)[C@H](C(=O)O)CN2S(=O)(=O)c2ccc(C)cc2)cc1,1.31,0.055,0.874,-0.521 (inactive),1.37,1.34,0.271,0.968,-0.0594,0.289,1.47,-0.733,0.0973,1.66,0.481,0.0219,0.408,1.55,1.17,1.69
CCc1cccc(NC(=O)O[C@H]2[C@H](OC(=O)Nc3ccccc3-c3ccccc3)[C@@H](OC(=O)Nc3ccccc3-c3ccccc3)[C@@H](OC)O[C@@H]2CO)c1,1.29,0.481,0.648,-2.55 (inactive),1.13,0.954,0.0707,1.38,-0.0897,0.465,1.52,-3.79,0.3,1.71,-0.0011,0.0839,0.432,0.572,1.47,1.53
COC(=O)[C@@]1(CCS(=O)(=O)c2ccccc2)N=C(c2ccc(OCCCO)cc2)O[C@H]1c1ccccc1CN=[N+]=[N-],1.21,1.11,1.2,0.362 (inactive),0.336,1.24,0.143,1.01,-0.0332,0.799,0.797,-2.38,-0.343,1.72,0.373,-0.0539,0.0469,0.647,1.13,0.829
